Each structure is given as a SMILES string. Records with an inconclusive call do not appear. Values without a mark were called inactive. The source made the active and inactive calls. The call rests on the fitted dose curve; in most records, active means well fitted cell-killing curve with a large enough effect; inconclusive means small, poorly fitted or top-dose-only effect; inactive means flat fitted curve, though single readings scatter.
Potency means the concentration at half of the fitted maximal effect.

The nature of the test: qHTS of pediatric cancer cell lines to identify multiple opportunities for drug repurposing: Primary screen for DAOY cells (AID 1347090). Further: nearly all actives have a fitted effect of over 55% in size.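 On activity change, negative = cytotoxic: plate controls were DMSO for no effect and bortezomib for full effect.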 The settings on record: DAOY medulloblastoma viability, CellTiter-Glo luminescence, 48 h; series mostly up to 46 µM; activity change, negative = cytotoxic: at the top concentration. The method in brief: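 Cell viability, CellTiter-Glo luminescence; 500-1,000 cells/well, 8- or 11-point titration, 48 h compound exposure at 37 degrees C, 5% CO2. Controls: DMSO neutral, bortezomib 2.3 µM final as positive.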
For orientation: Quantitative high-throughput screening tests each substance at several concentrations.
With `CCCCCCCCCCCCCCCC[n+]1ccccc1`, the Potency was 16.8 µM (active). Take `CCCCCOc1ccc(C2SC(=O)NC2=O)cc1OCC` (stereo not drawn): the “activity change, negative = cytotoxic” value is -18.8%. On to `CCCCCCCCCCCCCC[N+](C)(C)C`, for which the Potency is 10.6 µM (active). Regarding `C=CC[N+]1([C@H]2C[C@H]3[C@@H]4CC[C@H]5C[C@H](OC(C)=O)[C@@H](N6CCCCC6)C[C@]5(C)[C@H]4CC[C@]3(C)[C@H]2OC(=O)CC)CCCCC1`, the “activity change, negative = cytotoxic” value is 10.1%.

With `CC(C)(C)C1CCC(CC2=C(O)c3ccccc3C(=O)C2=O)CC1` (stereo not drawn), the Potency was 3.35 µM (active). Take `CCCCCCCCCCCC[N+](C)(C)Cc1ccccc1`: the Potency was 16.8 µM (active).

Regarding `Cc1ccc(/C=N/n2c(-c3ccccc3)csc2=S)cc1`, the “activity change, negative = cytotoxic” value was 5.39%. For `CC[C@@]1(O)C(=O)OCc2c1cc1n(c2=O)Cc2c-1nc1ccccc1c2/C=N/OC(C)(C)C`, the Potency is 0.106 µM (active). On to `CN1CCC(Nc2ncc3ncnc(Nc4ccc(F)c(Cl)c4)c3n2)CC1`, for which the “activity change, negative = cytotoxic” value was -2.9%.

As for `CO[C@@H]1[C@@H](OC)[C@H](C)[C@@](O)(CC(=O)O)O[C@H]1[C@H](C)[C@H]1O[C@@]2(CC[C@@](C)([C@H]3CC[C@@](C)([C@@H]4O[C@@H]([C@H]5O[C@](C)(O)[C@H](C)C[C@@H]5C)C[C@@H]4OC4C[C@H](OC)[C@@H](OC)[C@H](C)O4)O3)O2)C[C@H](O)[C@H]1C` (stereo partly drawn), the Potency is 3.35 µM (active).

On to `CCC(C(=O)OCCN1CCOC(c2ccccc2)C1C)c1ccccc1` (stereo not drawn), for which the “activity change, negative = cytotoxic” value is -0.203%. As for `Cc1ccc(CCn2c3c(c4cc(Cl)ccc42)CN(C)CC3)cn1`, the “activity change, negative = cytotoxic” value was -3.45%.

Consider `Cc1nc(N)nc(N)c1-c1ccc(Cl)c(Cl)c1`, for which the Potency is 0.841 µM (active).

For the origin of these results see PubChem BioAssay (NCATS).
